Compounds with a hit are over-represented: about 7.7% of the library has one in this group of screens.
Sm TGR inh – blocks Schistosoma mansoni thioredoxin glutathione reductase; purified TGR, DTNB reduction, TNB absorbance 405 nm; Potency, µM (highest dose often 114 µM), inactives show at the highest dose activity change, negative = inhibition, most hits filed as inhibitors; 3% of 360,000 active; AID 485364; note: potency is the fitted concentration of half-maximal effect; nearly all actives have a fitted effect of over 60% in size
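First, TGR (20 nM dispensed) and NADPH were mixed with compound. Second, a 15 min room-temperature incubation followed. Third, further NADPH and then DTNB were added to start the reaction. Finally, TNB absorbance was monitored kinetically.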
Giardia FBPA inh – blocks Giardia fructose-bisphosphate aldolase activity; A8B2U2; purified Giardia FBPA; Potency, µM (top dose mostly 59.6 µM), for the others: top-dose activity, negative = inhibition, hits mostly inhibitors; 0.71% of 290,000 active; AID 2451; note: potency is the fitted concentration of half-maximal effect; nearly all actives have a fitted effect of over 55% in size
Target sequence (A8B2U2 whole entry, looked up): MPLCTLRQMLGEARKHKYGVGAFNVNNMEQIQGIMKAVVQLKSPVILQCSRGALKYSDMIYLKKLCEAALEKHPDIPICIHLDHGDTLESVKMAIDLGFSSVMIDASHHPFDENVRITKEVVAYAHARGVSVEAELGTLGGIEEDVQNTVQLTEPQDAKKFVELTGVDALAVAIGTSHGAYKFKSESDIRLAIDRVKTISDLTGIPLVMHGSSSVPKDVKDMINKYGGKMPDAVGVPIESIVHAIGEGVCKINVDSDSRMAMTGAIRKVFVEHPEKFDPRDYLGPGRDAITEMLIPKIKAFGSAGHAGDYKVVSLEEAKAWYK
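40 nM FBPA preincubated 10 min at RT with compound (up to 57.5 uM final), then substrate plus GAPDH/TPI/NAD/arsenate coupling and diaphorase/resazurin added. Fluorescence read after 20 min at RT, 525/598 nm.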
Tb PYK inh – inhibitors of Trypanosoma brucei pyruvate kinase | TbPYK enzyme, Kinase-Glo Plus ATP luminescence, 45 min | Potency, µM (series often up to 76.8 µM), for the others: at the top dose activity, negative = inhibition, hits mostly inhibitors | 0.12% of 410,000 active; note: potency is the fitted concentration of half-maximal effect; nearly all actives have a fitted effect of over 50% in size
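Luminescent Kinase-Glo Plus end-point after 45 min room-temperature reaction of T. brucei pyruvate kinase started with 130 uM ADP (final). Buffer TEA 50 mM pH 7.2 with KCl, MgCl2, BSA, Tween-20; titration-based qHTS with fitted concentration-effect curves.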
FMDV antiviral – blocks foot and mouth disease virus; FMDV antiviral cell-based qHTS; AID 1159524; 1.2% of 410,000 active; Potency, µM (titrated, usually from 57.9 µM), for the others: top-dose activity change, negative = inhibition, hits mostly inhibitors; calls by dose curve; tested in HEK293T cells; note: read-out not given here; potency is the fitted concentration of half-maximal effect; nearly all actives have a fitted effect of over 45% in size
RE007 growth inh – less growth of the S. pombe RE007 Vpr strain; Potency, µM (top dose mostly 92.2 µM), without a hit: at the highest dose activity change, negative = less growth, most hits filed as inhibitors; AID 651644; S. pombe RE007 Vpr strain, BacTiter-Glo ATP luminescence, 24 h; 0.21% of 360,000 active; active = well fitted falling curve with a large enough effect; inconclusive = small, poorly fitted or top-dose-only effect; inactive = no such curve, though single readings can be large or run the other way; note: potency is the fitted concentration of half-maximal effect; nearly all actives have a fitted effect of over 50% in size
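Fission yeast RE007 carrying one integrated HIV-1 vpr copy, seeded at OD 0.01 in PMG+AL medium with 23 nL pinned compound. Grown 24 h at 30 degrees; viability read by BacTiter-Glo luminescence after 5 min.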
HCMV antiviral – blocks human cytomegalovirus replication | 4.5% of 410,000 active | activity change, negative = inhibition, % at 57.5 µM | HFF cells, HCMV-luciferase reporter, 72 h; stronger effect = lower value | AID 1259415; in the data active = activity change below about -60%; inconclusive = no clear call, values can overlap the other calls; inactive = above about -39%
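Inhibition of viral replication was scored as loss of reporter luminescence in HFFs infected with HCMV-luciferase (MOI 1 PFU/cell) for 72 h; compounds tested at 2 doses, normalized to buffer and Salinomycin controls.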
* hit, by the source's call; ? = inconclusive; · = no result shown; [ ] = another dose, or the depositor's remark. Unless noted, calls come from the whole dose curve; as a rule, active = well fitted curve in the direction sought with a large enough effect; inconclusive = small, poorly fitted or top-dose-only effect, or another doubt; inactive = no such curve, though single readings can be large; an effect the other way counts as inactive or inconclusive. % is set by controls: 0 for no effect and ±100 for the full control effect.

SMILES	Sm TGR inh	Giardia FBPA inh	Tb PYK inh	FMDV antiviral	RE007 growth inh	HCMV antiviral
CCC(C)Sc1cccc(-c2nc3cnccn3c2NC2CCCCC2)c1 (centres undefined)	·	·	-4%	-6%	6%	40
COc1ccc(-c2[nH]c(-c3ccccc3)nc2SCC(=O)Nc2nccs2)cc1	-17%	-8%	-19%	-30%	-4%	?
Cc1nc2c(-c3ccc(Cl)cc3)cnn2c(N)c1-c1ccc(F)cc1	1%	5%	0%	0.79µM*	-2%	?
Cc1ccc(S(=O)(=O)Nc2ccc3nc(N)sc3c2)cc1	4%	7%	-1%	41%	0%	-89*
CC(C)CC(NC(=O)c1ccc(Cl)cc1)C(=O)OCC(=O)c1ccc2c(c1)NC(=O)CO2 (centres undefined)	-24%	-3%	-8%	?	19%	-103*
Cc1ccc(-c2cnc(C3CC3)o2)cc1S(=O)(=O)Nc1cccc(C#N)c1	1%	·	-4%	20%	·	-84*
CSc1ccc(/C=N/NC(=O)CNc2cccc3ccccc23)cc1	5%	-7%	2%	-5%	4%	2
COc1cc2c(N3CCN(C(=O)Nc4ccc(OC(C)C)cc4)CC3)ncnc2cc1OCCCN1CCCCC1	·	·	-1%	·	·	·
CCOC(=O)c1c(C)sc2c1N(C(=O)CCl)c1cc(Cl)ccc1S2	2.5µM*	19%	-1%	10µM*	5%	-96*
CC(=O)c1cc2c(cc1NC(=O)CCC1CCCC1)OCO2	2%	-1%	·	·	·	-7
Oc1cccc2cccnc12	-24%	?	0%	-7%	·	·
CC(NS(=O)(=O)c1ccc2[nH]c(=O)c(=O)[nH]c2c1)C(=O)O (centres undefined)	-4%	-3%	-1%	-16%	-3%	-92*
Cn1c(-c2cccnc2)cc2c(Nc3cccc(C(F)(F)F)c3)nccc21	·	·	·	·	·	-22
O=C(CSc1ncnc2ccccc12)Nc1cccc(S(=O)(=O)N2CCCC2)c1	6%	-1%	-3%	?	-10%	-8
O=S(=O)(Nc1ccc2nc(-c3cccc(Cl)c3)nn2c1)c1ccco1	·	·	·	·	·	28
COC(=O)c1ccccc1NC(=O)N1CCC(N2CCN(Cc3ccc(F)cc3)C(=O)C2=O)CC1	-5%	·	-2%	-4%	·	5
O=C(c1cccc(-c2ccco2)c1)N1CCCC(N2CCN(c3ccc(F)cc3)CC2)C1 (centres undefined)	-30%	·	-9%	35µM*	8%	·
CC(=O)NCCNC(=O)c1nnc2n1CCN(C(=O)COc1ccccc1)C2	·	·	·	·	·	3
COc1ccc(CCNC(=O)c2cc(Nc3ccccc3)nc3ccccc23)cc1OC	-14%	·	5%	-15%	·	31
COc1cc2nc(N(C)C)c(CNCc3nonc3C)cc2c(OC)c1OC	·	·	·	-3%	·	·
O=C(O)c1ccc(CN2C(=O)c3cccc4c([N+](=O)[O-])ccc(c34)C2=O)cc1	18µM*	-14%	3%	?	6%	·
Cc1ccc(-n2nc3c(=O)n(CCCC(=O)NCc4ccccc4C)nc(C)c3c2C)cc1	-14%	·	-9%	-21%	-8%	-10
CC(C)(C)N(Cc1ccccc1)C(=O)CN1C(=O)NC2(CCCCCC2)C1=O	1%	·	4%	-25%	-5%	-61*
O=C(COc1ccccc1)Nc1ccncc1	0%	5%	5%	-11%	-8%	-35
Cc1cc(C)c(NC(=O)Cn2ccn(-c3cccc(Cl)c3)c(=O)c2=O)c(C)c1	-6%	·	-5%	-14%	·	-39
SMILES	Sm TGR inh	Giardia FBPA inh	Tb PYK inh	FMDV antiviral	RE007 growth inh	HCMV antiviral
O=C(Nc1ccc(Oc2ccccc2)cc1)c1csc([C@H]2C[C@H](O)[C@@H](CO)O2)n1	·	·	2%	7.9µM*	14%[18.4 µM]	-97*
CN(C)c1ccc(/C=N/N=C2/NC(=O)/C(=C/c3ccc([N+](=O)[O-])cc3)S2)cc1	0%	1%	-5%	8.9µM*	-13%	-22
COc1ccc2ncc(S(=O)(=O)c3ccccc3)c(N3CCC4(CC3)OCCO4)c2c1	0%	2%	4%	?	3%	-35
Cc1cc(C)c(S(=O)(=O)Nc2ccc(C(N)=O)cc2)c(C)c1	0%	-25%	3%	10%	5%	-84*
O=C(NCCc1cccc(F)c1)C1CCN(S(=O)(=O)c2ccccc2)CC1	5%	12%	2%	-16%	0%	-36
CCc1cccc(NC(=O)CCc2nc3cccnc3n2-c2ccccc2)c1	2%	·	-3%	-19%	·	-21
CCCCCOC(=O)c1ccc(Nc2nc(C(=O)OCC)nc3ccccc23)cc1	-1%	·	5%	-7%	·	4
CC(C)CC(=O)Nc1nnc(SCC(=O)Nc2nccs2)s1	-2%	-4%	1%	-11%	3%	-63*
CC(C)C[C@H]1CNC(=S)N1CC1CCCN1C[C@H](Cc1ccc(O)cc1)N1C[C@H](Cc2ccccc2)N(CC2CCCCC2)C1=S (some centres undefined)	·	·	6%	-9%	1%	-62*
CCCOc1ccc(CNC(=O)C(NS(=O)(=O)c2cccs2)C(C)C)cc1 (centres undefined)	?	·	-8%	3%	·	-3
CCN1/C(=C/C=C/c2sc3ccccc3[n+]2CC)Sc2ccccc21	-23%	·	?	14µM*	?	·
CCn1c(SCC(=O)c2ccc3ccccc3c2)nnc1-c1ccco1	32µM*	-2%	·	17%	13%[3.69 µM]	33
Cc1ccc(C(=O)N2CCC(c3c[nH]c4ccccc34)(c3c[nH]c4ccccc34)CC2)cc1	10%	·	2%	?	·	-18
NC(=O)c1ccc[n+]([C@@H]2OC(COP(=O)([O-])OP(=O)(O)OCC3OC(n4cnc5c(N)ncnc54)C(O)C3O)C(O)C2O)c1 (some centres undefined)	·	9%	·	14%	·	·
CCn1c(SCC(=O)c2ccc3c(c2)OCCO3)nnc1-c1ccco1	22µM*	?	-28%	5%	23%	3
O=C(NC(=S)NCc1ccc(F)cc1)c1ccccc1	18µM*	-1%	-9%	19%	-26%	?
COc1ccc(C2=NO[C@@H]3C(=O)N(c4ccc(C)cc4C)C(=O)[C@H]23)cc1OC	11µM*	11%	-10%	-4%	?	-28
COC(=O)c1cc(CNC(=O)c2ccccc2OC)cc(NC(=O)c2ccccc2F)c1	·	·	·	32%	·	·
NC(N)=NN=C1CCC(c2ccccc2)CC1 (centres undefined)	-2%	-16%	2%	7.1µM*	-9%	-19

Screening results as filed in PubChem BioAssay.
